Several values for one entry are separate records, joined by “and”; a condition that tells them apart may be missing. Identical values can stand only once. More than one record can exist for a structure, and the calls need not agree. Activity calls are given as the source filed them.
What was measured:
[1] = small molecules captured by biotinylated probe aFSTL3 – biochemical, small-molecule microarray, fluorescence 635/667, stem cell growth factor project, primary screen (AID 1064); details: higher = more signal;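 further: measures binding of the biotinylated anti-FSTL3 antibody to printed compounds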
[2] = binders from COS7 lysate, DM2A8 probe, primary screen, torsin A project, cell lysate, small-molecule microarray, fluorescence 635/667 (AID 1065); details: higher = more signal, COS7 lysate expressing mutant human TOR1A
[3] = small molecules captured by biotinylated probe aFGF2 – biochemical, small-molecule microarray, fluorescence 635/667, stem cell growth factor project, primary screen (AID 1067); details: higher = more signal;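 further: measures binding of biotinylated aFGF2 protein to printed compounds on slides; z-score merges feature fluorescence and signal-to-noise across triplicate slides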
[4] = small molecules captured by biotinylated probe aFGF10 – biochemical, small-molecule microarray, fluorescence 635/667, stem cell growth factor project, primary screen (AID 1071); details: higher = more signal;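 further: score merges 667 nm spot intensity and signal to noise from triplicate slides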
[5] = biological target: Neurogenic locus notch homolog protein 2 (Homo sapiens) (UniProt Q04721); assay: small molecules binding Notch2 protein – biochemical, small-molecule microarray, 635 nm fluorescence, stem cell growth factors, primary screen (AID 1073); details: higher = more signal
[6] = biological target: Pro-neuregulin-1, membrane-bound isoform (Homo sapiens) (UniProt Q02297); assay: small molecules binding neuregulin-1 protein – biochemical, small-molecule microarray, fluorescence 635/667, psychiatric disease protein project, primary screen (AID 1075); details: NRG1 binding, 635 nm fluorescence, higher = more signal;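 further: score combines 667 nm spot fluorescence with signal to noise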
Pro-neuregulin-1, membrane-bound isoform (Homo sapiens), sequence (Q02297 whole entry, looked up, the tested form may be a part, canonical isoform): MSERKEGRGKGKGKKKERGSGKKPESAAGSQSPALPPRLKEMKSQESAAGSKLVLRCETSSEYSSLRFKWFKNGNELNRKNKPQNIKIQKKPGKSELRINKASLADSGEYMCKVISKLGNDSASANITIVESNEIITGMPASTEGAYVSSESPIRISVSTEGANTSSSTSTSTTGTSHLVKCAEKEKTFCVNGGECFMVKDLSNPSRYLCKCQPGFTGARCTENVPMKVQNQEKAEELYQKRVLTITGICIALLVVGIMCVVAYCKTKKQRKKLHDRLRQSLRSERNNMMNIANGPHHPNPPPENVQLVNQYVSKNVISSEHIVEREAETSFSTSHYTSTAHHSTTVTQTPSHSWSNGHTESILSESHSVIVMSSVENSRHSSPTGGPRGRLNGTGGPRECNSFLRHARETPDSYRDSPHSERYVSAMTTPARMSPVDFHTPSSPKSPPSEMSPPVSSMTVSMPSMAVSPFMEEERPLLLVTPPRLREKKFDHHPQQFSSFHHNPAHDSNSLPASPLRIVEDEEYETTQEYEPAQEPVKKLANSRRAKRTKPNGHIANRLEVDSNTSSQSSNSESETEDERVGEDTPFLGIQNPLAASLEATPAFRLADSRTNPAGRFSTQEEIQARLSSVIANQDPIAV

[7] = system: Neuregulin-1 EGF-like domain; assay: small molecules binding NRG1 EGF domain – biochemical, small-molecule microarray, 635 nm fluorescence, primary screen (AID 1081); details: higher = more signal;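 further: binding of the protein to compounds printed on small-molecule microarray slides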
[8] = FRG1 expression reporter modulators in myotubes – cell-based, C2C12 myotubes, firefly/Renilla luciferase, luminescence, FRG1 inhibition for FSHD, primary screen (AID 1084); details: FRG1 promoter luciferase, higher = more signal, called active from +8 up or from −8 down
[9] = small molecules captured by biotinylated probe aFST – biochemical, small-molecule microarray, fluorescence 635/667, stem cell growth factor project, primary screen (AID 1086); details: higher = more signal;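 further: score merges 667 nm fluorescence with signal-to-noise of each printed compound spot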
[10] = binders of probe aHhip on microarray, primary screen, stem cell growth factor project, biochemical, small-molecule microarray, fluorescence 635/667 (AID 1087); details: higher = more signal;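 further: score merges spot fluorescence at 667nm with spot signal to noise ratio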
[11] = system: PRMT1 (protein arginine N-methyltransferase 1); assay: small molecules binding arginine methyltransferase PRMT1 – biochemical, small-molecule microarray, 635 nm fluorescence, primary screen (AID 1088); details: higher = more signal;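 further: binding of Prmt1 protein to compounds spotted on small-molecule microarray slides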
[12] = growth effects on S. cerevisiae YJM789 – YJM789 clinical isolate, OD600, 24 h, basal, primary screen (AID 1089); details: higher = more signal, called active from +8 up or from −8 down;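 further: growth of clinical yeast isolate S. cerevisiae YJM 789 seeded 1000 cells per well; test concentration not given here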
[13] = S. pombe growth modifiers, basal conditions – strain 972, OD600, 24 h, no modulator, primary screen (AID 1090);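 further: basal condition with compound alone and no growth modifier present; test concentration not given here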; details: S. pombe 972 growth, higher = more signal, called active from +8 up or from −8 down
[14] = budding yeast growth modifiers under rapamycin – strain BY4716, OD600, 96 h, primary screen (AID 1091); further: test concentration not given here; details: S. cerevisiae BY4716 + rapamycin, higher = more signal, called active from +8 up or from −8 down
[15] = biological target: Torsin-1A-interacting protein 2 (Homo sapiens) (UniProt Q8NFQ8); assay: small molecules binding lysate-expressed LULL1 – cell lysate, human LULL1 lysate, 635/667 nm fluorescence, primary screen (AID 1092); details: small-molecule microarray, hLULL1 lysate binding, 635 nm fluorescence; higher = more signal;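 further: probe is lysate of COS7 cells overexpressing human LULL1; score merges per-feature 667 nm fluorescence with signal-to-noise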
Torsin-1A-interacting protein 2 (Homo sapiens), sequence (Q8NFQ8 whole entry, looked up): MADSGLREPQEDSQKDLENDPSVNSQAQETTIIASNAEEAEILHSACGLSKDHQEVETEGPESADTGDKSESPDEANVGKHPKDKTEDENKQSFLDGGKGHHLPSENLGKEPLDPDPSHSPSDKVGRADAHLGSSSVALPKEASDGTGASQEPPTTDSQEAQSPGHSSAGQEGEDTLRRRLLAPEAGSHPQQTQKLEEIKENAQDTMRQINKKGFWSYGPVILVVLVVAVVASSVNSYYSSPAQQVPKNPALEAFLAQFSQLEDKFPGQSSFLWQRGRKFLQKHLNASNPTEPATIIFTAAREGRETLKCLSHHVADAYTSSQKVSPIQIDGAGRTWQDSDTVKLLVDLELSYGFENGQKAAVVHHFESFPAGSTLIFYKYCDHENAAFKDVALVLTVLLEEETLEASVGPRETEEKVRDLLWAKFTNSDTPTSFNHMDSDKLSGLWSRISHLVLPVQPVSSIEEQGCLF

[16] = optical density change of DRC41 E. coli – strain DRC41, OD650, 24 h, E. coli filamentation project, primary screen (AID 1093);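 further: MC1000 strain lacking acrAB efflux and sulA so SOS filamentation is blocked; test concentration not given here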; details: E. coli DRC41 growth, higher = more signal, called active from +8 up or from −8 down
[17] = probe aLefty2 binding to arrayed compounds – biochemical, biotinylated probe, 635/667 nm fluorescence, primary screen (AID 1094); details: small-molecule microarray, higher = more signal;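 further: score merges spot fluorescence near 667 nm with spot signal-to-noise ratio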
[18] = system: Noggin (protein binding on small-molecule microarray); assay: small molecules binding Noggin protein – biochemical, 635/667 nm fluorescence, primary screen (AID 1095); details: 635 nm fluorescence, higher = more signal;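 further: score merges 667 nm feature fluorescence with signal to noise over triplicate slides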
[19] = biological target: Neurogenic locus notch homolog protein 3 (Homo sapiens) (UniProt Q9UM47); assay: small molecules binding NOTCH3 protein – biochemical, 635/667 nm fluorescence, primary screen (AID 1096); details: small-molecule microarray, 635 nm fluorescence, higher = more signal
Neurogenic locus notch homolog protein 3 (Homo sapiens), sequence (Q9UM47 whole entry, looked up): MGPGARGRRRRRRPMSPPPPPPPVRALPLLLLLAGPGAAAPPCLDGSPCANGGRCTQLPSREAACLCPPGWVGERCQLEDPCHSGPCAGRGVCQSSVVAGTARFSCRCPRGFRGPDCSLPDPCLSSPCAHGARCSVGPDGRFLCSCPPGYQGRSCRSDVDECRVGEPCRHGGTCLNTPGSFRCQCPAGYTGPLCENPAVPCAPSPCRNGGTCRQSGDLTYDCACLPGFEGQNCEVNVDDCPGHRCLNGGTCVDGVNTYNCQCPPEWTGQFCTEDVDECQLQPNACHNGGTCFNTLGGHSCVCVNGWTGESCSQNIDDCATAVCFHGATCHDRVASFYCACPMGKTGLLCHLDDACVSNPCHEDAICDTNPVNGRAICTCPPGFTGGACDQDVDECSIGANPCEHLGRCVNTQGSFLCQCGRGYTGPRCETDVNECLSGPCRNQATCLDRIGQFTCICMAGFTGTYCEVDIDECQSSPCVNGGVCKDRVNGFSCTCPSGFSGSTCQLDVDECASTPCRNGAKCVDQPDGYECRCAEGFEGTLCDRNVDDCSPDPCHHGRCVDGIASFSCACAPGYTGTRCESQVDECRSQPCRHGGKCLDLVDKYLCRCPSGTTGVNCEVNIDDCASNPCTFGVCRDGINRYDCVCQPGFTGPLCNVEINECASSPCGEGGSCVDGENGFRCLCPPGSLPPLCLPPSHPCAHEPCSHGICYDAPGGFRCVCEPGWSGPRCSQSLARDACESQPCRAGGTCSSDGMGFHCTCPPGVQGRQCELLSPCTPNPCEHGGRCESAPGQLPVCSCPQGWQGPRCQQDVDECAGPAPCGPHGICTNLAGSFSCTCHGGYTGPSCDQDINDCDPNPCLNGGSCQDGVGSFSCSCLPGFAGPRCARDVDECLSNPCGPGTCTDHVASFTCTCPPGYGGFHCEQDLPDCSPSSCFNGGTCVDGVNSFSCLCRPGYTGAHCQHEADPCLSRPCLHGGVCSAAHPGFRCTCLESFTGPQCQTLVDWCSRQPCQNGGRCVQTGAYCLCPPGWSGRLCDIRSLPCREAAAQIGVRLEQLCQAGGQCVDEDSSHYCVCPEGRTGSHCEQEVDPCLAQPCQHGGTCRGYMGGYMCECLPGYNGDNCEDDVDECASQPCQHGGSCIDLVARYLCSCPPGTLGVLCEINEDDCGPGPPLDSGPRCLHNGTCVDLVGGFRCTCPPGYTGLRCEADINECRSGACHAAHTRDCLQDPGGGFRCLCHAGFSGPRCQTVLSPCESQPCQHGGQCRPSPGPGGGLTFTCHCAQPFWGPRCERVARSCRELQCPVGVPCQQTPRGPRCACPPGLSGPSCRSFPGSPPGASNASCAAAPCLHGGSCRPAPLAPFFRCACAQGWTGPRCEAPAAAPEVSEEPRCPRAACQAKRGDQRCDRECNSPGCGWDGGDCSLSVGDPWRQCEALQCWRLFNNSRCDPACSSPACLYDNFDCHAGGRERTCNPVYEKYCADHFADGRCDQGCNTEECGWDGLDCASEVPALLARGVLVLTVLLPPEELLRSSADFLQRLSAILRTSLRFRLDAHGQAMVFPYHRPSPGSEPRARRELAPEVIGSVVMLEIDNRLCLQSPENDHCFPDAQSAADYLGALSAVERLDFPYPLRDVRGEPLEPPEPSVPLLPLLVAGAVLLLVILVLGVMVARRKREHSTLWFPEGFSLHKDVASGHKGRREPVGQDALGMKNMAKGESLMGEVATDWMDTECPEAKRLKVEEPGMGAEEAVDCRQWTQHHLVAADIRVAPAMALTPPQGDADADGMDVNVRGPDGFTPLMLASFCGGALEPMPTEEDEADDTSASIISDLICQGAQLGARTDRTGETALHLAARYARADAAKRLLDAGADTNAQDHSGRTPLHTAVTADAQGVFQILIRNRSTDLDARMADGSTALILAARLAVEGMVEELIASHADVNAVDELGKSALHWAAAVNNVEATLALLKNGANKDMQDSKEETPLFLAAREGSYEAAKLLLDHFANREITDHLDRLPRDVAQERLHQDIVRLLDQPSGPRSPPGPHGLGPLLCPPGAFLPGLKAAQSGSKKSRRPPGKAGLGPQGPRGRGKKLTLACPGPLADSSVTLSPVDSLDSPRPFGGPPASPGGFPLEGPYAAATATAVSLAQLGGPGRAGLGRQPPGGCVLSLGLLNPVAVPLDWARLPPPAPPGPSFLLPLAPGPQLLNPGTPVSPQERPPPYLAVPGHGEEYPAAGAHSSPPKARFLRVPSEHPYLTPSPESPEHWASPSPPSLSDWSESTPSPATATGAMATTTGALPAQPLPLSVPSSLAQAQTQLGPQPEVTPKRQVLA

[20] = probe aEGFR binding to arrayed compounds – biochemical, biotinylated probe, 635/667 nm fluorescence, primary screen (AID 1097); details: small-molecule microarray, higher = more signal;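 further: probe is a biotinylated anti-EGFR antibody binding compounds printed on slides; score combines fluorescence near 667 nm and signal to noise of each spot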

Row | SMILES | composite z-score [1] | composite z-score [2] | composite z-score [3] | composite z-score [4] | composite z-score [5] | composite z-score [6] | composite z-score [7] | z-score [8] | composite z-score [9] | composite z-score [10] | composite z-score [11] | z-score [12] | z-score [13] | z-score [14] | composite z-score [15] | z-score [16] | composite z-score [17] | composite z-score [18] | composite z-score [19] | composite z-score [20]
1 | CC(C)[Si]1(C(C)C)OCc2cc(CCCc3cc4c(c(CCc5ccccc5)n3)[Si](C(C)C)(C(C)C)OC4)nc(CCc3ccccc3)c21 | -0.0088 and -0.516 | 0.0696 and 0.445 | -0.105 and -0.12 | -0.841 and 0.402 | -0.0702 and 0.469 | -0.429 and -0.0826 | -0.688 and 0.277 | -0.712 (inactive) and 0.124 (inactive) | -0.0006 and 0.0171 | 0.141 and 0.065 | 0.393 and 0.722 | 0.873 (inactive) and 0.702 (inactive) | -19.7 (active) and 0.733 (inactive) | -1.25 (inactive) and 0.323 (inactive) | 0.227 and 0.364 | 2.13 (inactive) and -1.16 (inactive) | -0.128 and -0.0479 | -0.0022 and 0.42 | -0.604 and 0.721 | -0.157 and -0.0594
2 | CC(C)OC(=O)C=C1C[C@@H](c2ccccc2)O[C@@H](c2ccccc2)O1 | -0.682 and -0.0971 | 0.935 and 1.2 | -0.0695 and 0.0305 | 1.04 and 1.05 | 1.45 and 1.59 | 0.482 and 1.23 | 1.1 and 1.18 | -0.778 (inactive) and -0.828 (inactive) | 0.904 and 0.743 | 0.194 and 0.126 | 1.5 and 1.54 | -0.023 (inactive) and 0.548 (inactive) | -4.66 (inactive) and -7.08 (inactive) | -0.793 (inactive) and 0.632 (inactive) | 3.33 and 3.12 | 0.551 (inactive) and 0.884 (inactive) | 0.0528 and 0.269 | 1.09 and 0.798 | 1.09 and 1.13 | 0.302 and 0.366
3 | CC(C)=NOC[C@@H](O)COCc1ccco1 | -0.0008 | 2.26 | -0.0924 | 0.0026 | -1.37 | 0.126 | -0.603 | 0.929 (inactive) | -0.549 | -0.0645 | -0.697 | 0.848 (inactive) | 0.174 (inactive) | 0.746 (inactive) | -0.151 | 0.358 (inactive) | -0.122 | 0.301 | -1.45 | -0.147
4 | C=CC[C@@H](O)c1ccc(OCCO)cc1 | 0.137 and 0.75 | -0.827 and -0.804 | -0.0908 and -0.279 | -0.0284 and -0.887 | -1.41 and -2.02 | -0.773 and -0.567 | -0.0171 and 0.209 | 0.373 (inactive) and 1.07 (inactive) | -0.871 and -1.16 | -0.184 and -0.134 | 0.347 and -0.516 | -2.53 (inactive) and -2.22 (inactive) | -10.4 (active) and -1.63 (inactive) | -0.121 (inactive) and -0.238 (inactive) | -0.821 and -0.479 | 0.638 (inactive) and 0.664 (inactive) | 0.0698 and 0.066 | 0.29 and -0.934 | -1.03 and -0.668 | -0.272 and -0.305

— PubChem BioAssay
